Laboratory results taken from ChEMBL document CHEMBL3433997, “St. Jude Leishmania screening dataset” (2016).

Assays:
Assay type in all cases: functional
[1] = biological target: Solute carrier family 2, facilitated glucose transporter member 1 (Homo sapiens) (UniProt P11166); experiment: ST_JUDE_LEISH: Cytotoxicity at 2uM final concentration against transgenic Leishmania Mexicana promastigotes LmGLUT1 that are glucose transport deficient and complemented with the human glucose transporter GLUT1. Activity is measured by DNA content using SYBR green in vitro
[2] = biological target: Hexose transporter 1 (Plasmodium falciparum) (UniProt O97467); experiment: ST_JUDE_LEISH: Cytotoxicity at 2uM final concentration against transgenic Leishmania Mexicana promastigotes LmPfHT that are glucose transport deficient and complemented with the Plasmodium falciparum hexose transporter. Activity is measured by DNA content using SYBR green in vitro
[3] = biological target: Glucose transporter (Leishmania mexicana) (UniProt O61059); experiment: ST_JUDE_LEISH: Cytotoxicity at 2uM final concentration against transgenic Leishmania Mexicana promastigotes LmGT2 that are glucose transport deficient and complemented with the L. Mexicana glucose transporter 2. Activity is measured by DNA content using SYBR green in vitro

Solute carrier family 2, facilitated glucose transporter member 1 (Homo sapiens), sequence (P11166 whole entry): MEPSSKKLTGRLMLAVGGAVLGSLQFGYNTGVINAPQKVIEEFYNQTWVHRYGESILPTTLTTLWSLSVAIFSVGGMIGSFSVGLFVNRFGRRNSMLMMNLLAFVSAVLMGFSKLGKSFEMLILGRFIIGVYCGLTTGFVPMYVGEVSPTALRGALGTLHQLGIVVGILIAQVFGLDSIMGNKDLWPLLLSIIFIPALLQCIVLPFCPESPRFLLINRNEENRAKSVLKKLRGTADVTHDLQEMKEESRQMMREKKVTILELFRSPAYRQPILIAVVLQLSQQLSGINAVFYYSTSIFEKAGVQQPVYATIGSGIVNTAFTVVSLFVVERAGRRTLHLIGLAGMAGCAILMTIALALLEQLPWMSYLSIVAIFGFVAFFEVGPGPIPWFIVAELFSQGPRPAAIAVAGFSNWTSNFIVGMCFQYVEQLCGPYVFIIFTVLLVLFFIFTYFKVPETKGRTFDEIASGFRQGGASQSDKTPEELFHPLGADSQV

Compound | inhibition [1] [%] | inhibition [2] [%] | inhibition [3] [%]
CN1CCN(Cc2ccc(-c3ccc4c(Nc5ccc(Oc6ccccc6)cc5)ccnc4c3)o2)CC1 | -0.9 | -0.3 | 0.49
COc1ccccc1-n1c(SCC(=O)c2ccc3c(c2)CC(=O)N3C)nnc1-c1cccs1 | 24 | 35.2 | 13.3
CCN1CCc2nc3ccccc3c(C(=O)Nc3ccc(C#N)cc3)c2C1 | -0.12 | 3.74 | -1.04
Cc1cccc(-c2c(C)nc(N)nc2N)c1 | 4.96 | 2.06 | 1.08
Fc1cccc(Nc2nc(NCc3ccc4ccsc4c3)nc(Nc3cccc(F)c3)n2)c1 | 19.2 | 18 | 10.6
CC(C)Oc1ccc(CCCON2C(=N)N=C(N)NC2(C)C)cc1 | 20.8 | 28.2 | 19
Cc1cc(N[C@@H](CC(C)C)C(=O)Nc2ccccc2)nc(Nc2ccccc2)n1 | 1.17 | -0.52 | -0.1
CCOC(=O)NC1=NC(C)(C)N(OCCCOc2cc(Cl)c(Cl)cc2Cl)C(NC(=O)OCC)=N1 | 2.08 | 0.27 | 1.36
Cc1ccc(N2CCc3c(-c4cc5cccnc5nc4C)cc(C)nc32)c(Cl)c1 | 4.06 | 6.18 | 3.42
CC[C@H](C)[C@H](NC(=O)[C@H](CC1CCCCC1)[C@H](CC)N(O)C=O)C(=O)Nc1ccccn1 | 8.41 | 8.39 | 8.25
CC1CCN(Cc2c(O)ccc3c(O)c(-c4nc5ccccc5s4)c(=N)oc23)CC1 | 0.12 | 0.79 | -0.56
Fc1ccc(Nc2ccnc3cc(I)ccc23)c(Cl)c1 | 2.32 | 2.73 | 1.47
Cc1[nH]c(C)c(-c2ccc(OCc3ccc(F)cc3)cc2)c(=O)c1Br | 0.17 | -1.87 | -1.56
COc1cc2nc(-c3ccccc3)nc(N3CCN(C(=O)c4ccco4)CC3)c2cc1OC | 13.7 | 8.22 | 7.06
COc1ccc(S(=O)(=O)NC2CCN(c3ccc(C(F)(F)F)cc3NC(=O)OCC(C)C)CC2)cc1 | 0.36 | 1.75 | 2.43
COc1ccc2c(c1)CC(NCc1ccc(-c3ccc4nc[nH]c4c3)cc1)C2 (configuration not stated) | 4.22 | 2.21 | 1.31
CC(C)c1cc(Oc2c(I)cc(CCCc3ncc[nH]3)cc2I)ccc1O | 9.35 | 9.42 | 6.8

Compound | inhibition [1] [%] | inhibition [2] [%] | inhibition [3] [%]
O=C(Nc1ccc2c(c1)CCN2C1CCN(Cc2cccc(F)c2F)C1)c1ccco1 (configuration not stated) | 2.08 | 1.62 | 2.93
Cc1cccc2nc(-c3ccc(-c4ccc(CNCc5cccc(N)c5)cc4)s3)[nH]c12 | 4.29 | 1.98 | 2.76
CCOC(=O)c1c(NC(=O)c2ccccc2)sc2c(O)c(CN(CC)CC)ccc12 | 12 | 5.42 | 2.36
CCOC(=O)c1nc(-c2ccccc2)[nH]c1NC(=S)NC1CCCCC1 | -0.61 | -0.88 | -6.59
Cc1nc(C)c(-c2ccc(Oc3cc(Cl)cc(Cl)c3)cc2)c(O)c1Br | 1.01 | 2.38 | -1.58
OC(Cn1ccnc1)(c1ccc(Cl)cc1Cl)C1CCCCC1 (configuration not stated) | 7.78 | 1.5 | -0.69
COc1ccc(Cn2c(N3CCN(S(=O)(=O)c4ccc(OC)cc4)CC3)nc3c2c(=O)n(CC2CC2)c(=O)n3CC2CC2)cc1 | 0.89 | -0.86 | -1.39
COc1cc(C)c(C(O)CNC(C)CCc2ccccc2)cc1C (configuration not stated) | 2.16 | 2.83 | -0.47
O=C(Nc1ccc(F)cc1)NC1CCN(c2ccnc3ccccc23)C1 (configuration not stated) | 3.76 | 3.71 | 3.79
CC1CCCCN1CCCNC(=O)c1cccc(-c2cc3cc(Cl)c(Cl)cc3[nH]2)c1 (configuration not stated) | 3.16 | 3.02 | 4.99
CC(=O)c1cccc(NC(=O)NC2CCN(c3ccnc(Nc4ccc(F)cc4)n3)C2)c1 (configuration not stated) | -1.36 | -0.93 | -0.03
O=C(Nc1ccccc1)c1nn(CCCN2CCC(N3CCCC3)CC2)cc1-c1ccc(Cl)c(Cl)c1 | 2.06 | 0.39 | 0.89
CCOc1ccc(C(=O)Nc2nonc2-c2ccc(OC)c(OC)c2)cc1 | -0.49 | 1.82 | 0.47
O=C(/C=C/c1ccc(Cl)c(Cl)c1)NCCCCCN1CCC(C(=O)Nc2ccc(Cl)c(Cl)c2)CC1 | 3 | 2.54 | 2.34
CCN(CC)CCn1c(=N)n(CC(=O)c2ccc(-c3ccccc3)cc2)c2ccccc21 | 0.58 | 1.91 | 2.35
N#Cc1cccc(NC(=O)NC2CCN(CCCCCNC(=O)C3CC3c3ccc(Cl)c(Cl)c3)CC2)c1 (configuration not stated) | 0.56 | 0.42 | 1.85
CCCCCN1CCCCC(NS(=O)(=O)c2ccc(C(=O)Nc3ccc(C(F)(F)F)cc3)cc2)C1 (configuration not stated) | 0.12 | 2.98 | -1.53
